Laboratory results as given in PubChem BioAssay (NCATS).
Inconclusive results are not listed. Where a call stands in place of a potency, no number is given. Activity calls are given as the source filed them. Calls follow the shape of the dose curve; as a rule, active = well fitted inhibition curve with a large enough effect; inconclusive = small, poorly fitted or top-dose-only effect; inactive = no such curve, though single readings can be large or run the other way.

These molecules were tested against Retinaldehyde dehydrogenase 3 (Homo sapiens) (UniProt P47895) (assay: qHTS for Inhibitors of the Aldehyde Dehydrogenase Family (ALDH1A3) Primary screen (AID 2061315)). Settings: ALDH inhibition qHTS; series mostly up to 56 µM.
In the case of `COc1ccccc1-c1cc(Nc2cccc(CS(N)(=O)=O)c2)ncn1`, the Potency is reported as “inactive”.
In the case of `CC1CCC(=O)CC(O)C(O)CC(=O)O1` (stereo unspecified), the Potency is reported as “inactive”.
For `CC(=O)OC1C(c2ccccc2)CCC(c2ccccc2)C1OC(C)=O` (stereo unspecified), the Potency was “inactive”.
With `CCC(=O)N[C@@H]1Cc2ccccc2[C@H](c2ccccc2)C1` the Potency was “inactive”.
With `C=C1Cc2c(Cl)cc3[nH]c4c5c3c2[C@@]2(O)[C@@H]1C[C@@H]2C(C)(C)O[C@H]5C1CC[C@@]2(O)[C@@]35O[C@@H]3[C@H]3OC(C)(C)[C@H]3O[C@H]5CC[C@]2(C)[C@@]41C` (stereo partly specified) the Potency was “inactive”.
In the case of `N#Cc1cc(CN2CCC(Nc3ncnc4sc(Cl)cc34)CC2)ccc1F`, the Potency is reported as “inactive”.
For `Cc1coc2c1CC1OC1(C)CCC1OC1(C)C2` (stereo unspecified), the Potency was “inactive”.
In the case of `CC(=O)c1ccc(O[C@@H]2O[C@H](CO[C@@H]3OC[C@@H](O)[C@H](O)[C@H]3O)[C@@H](O)[C@H](O)[C@H]2O)cc1`, the Potency is reported as “inactive”.
`Cc1c(O)cc2c(c1O)COC1(O)CCCOC21` (stereo unspecified) was tested, and the Potency was “inactive”.
With `CCOc1cccc(NC(=O)c2ccc(N3CCCC3)c(C(F)(F)F)c2)c1` the Potency was “inactive”.
With `CC(=O)O[C@H](C[C@@H](C)[C@H]1C(=O)[C@H](O)[C@@]2(C)[C@@H]3CCC4C(C)(C)[C@@H](O[C@@H]5OC[C@H](O)[C@H](O)[C@H]5O)CC[C@@]45C[C@@]35CC[C@]12C)[C@@H]1OC1(C)C` (stereo partly specified) the Potency was “inactive”.
